Measurements reported in the supplement of paper PMC6555819.

Tests used:
Experiment in all cases: PBM binding z-score (relative to random genomic background probes); higher = stronger binding; sequences stand for … in GC…GCGATTGACAGCGTAGAATGAAGG
[1] = system: FXR:RXRa (NR concentration 270 nM, RXRa partner concentration 90 nM)
Procedure, shortened: (§1)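 Random background probes are the reference for binding z-scores. These scores derive from regression-normalized fluorescence on custom Agilent 4×180K protein-binding microarrays incubated 1 h with ligand-free nuclear receptor dimers. Binding was detected with antibodies against each partner (one per run).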

[2] = system: LXRa:RXRa (NR concentration 270 nM, RXRa partner concentration 90 nM)
Procedure, shortened: as §1

[3] = system: LXRa homodimer (NR concentration 270 nM)
Procedure, shortened: as §1

[4] = system: LXRb:RXRa (NR concentration 270 nM, RXRa partner concentration 90 nM)
Procedure, shortened: as §1

[5] = system: LXRb homodimer (NR concentration 270 nM)
Procedure, shortened: as §1

[6] = system: PPARa:RXRa (NR concentration 270 nM, RXRa partner concentration 90 nM)
Procedure, shortened: as §1

[7] = system: PPARg:RXRa (NR concentration 180 nM, RXRa partner concentration 90 nM)
Procedure, shortened: as §1

[8] = system: PPARg:RXRa 270nM:90nM, anti-RXR (NR concentration 270 nM, RXRa partner concentration 90 nM)
Procedure, shortened: as §1

[9] = system: PPARg:RXRa 30nM:10nM, anti-RXR (NR concentration 30 nM, RXRa partner concentration 10 nM)
Procedure, shortened: as §1

[10] = system: PPARg:RXRa 90nM:30nM, anti-RXR (NR concentration 90 nM, RXRa partner concentration 30 nM)
Procedure, shortened: as §1

Row | Sequence | PBM binding z-score [1] | PBM binding z-score [2] | PBM binding z-score [3] | PBM binding z-score [4] | PBM binding z-score [5] | PBM binding z-score [6] | PBM binding z-score [7] | PBM binding z-score [8] | PBM binding z-score [9] | PBM binding z-score [10]
1 | ATCTCTAGGTATGACTCAGTTCAGTGAAGAACGC | 0.312 | 0.266 | 0.305 | 0.205 | 0.789 | 0.0186 | 0.264 | 0.0643 | -0.0117 | 0.0715
2 | AAACCAAGGTGATCGTGAGGTCGTTGATACTAAC | 1.87 | 1.29 | 0.284 | 1.13 | -0.456 | 1.54 | 0.386 | 0.544 | -0.322 | 0.389
3 | GGAACGAGGGCATTCGAGTTGATATCATGGCGAT | 1.43 | 2.06 | -0.497 | 0.289 | -0.383 | 1.64 | 1.04 | 0.683 | 0.332 | 0.448
4 | CTCGGAAGGTCGTGCTCAGGTGAGTATACCAAAC | 1.88 | 1.55 | -0.00824 | 1.29 | -0.534 | 2.79 | 0.376 | 1.25 | 0.069 | 0.755
5 | AGAATGAGGCTAAGATCAGGGAAACAGAATACAT | -0.36 | -0.634 | -0.0824 | -0.157 | -0.737 | -0.0265 | 0.645 | 0.202 | 0.113 | 0.138
6 | CCTACTGGGCCAAAGGTCATCGATTCCAATGCTC | 4.44 | 5.28 | 3.59 | 4.41 | 0.378 | 6.8 | 11.5 | 10.6 | 10.6 | 11.5
7 | TCATATACGTAAACAGGTGAAAGTCCGTAAGTTA | 1.15 | 1.2 | 0.468 | 1.33 | 0.615 | 1.75 | 1.14 | 2.99 | 4.45 | 3.61
8 | TCTAGCAGGCCAGAGGGTCACTCAGGAGGTACGG | 1.25 | 1.15 | -0.544 | 0.792 | -1.23 | 2.35 | 1.43 | 2.66 | 2 | 2.55
9 | GCATATAGGTAATACAAAGTGAAAGTCCGATTGT | -0.614 | -0.368 | -0.219 | -0.304 | -0.361 | 0.632 | 1.12 | 0.884 | 0.583 | 0.849
10 | CCTGCTAGGTAATGGTCAGCTAATCTACAGTATG | -0.151 | -0.438 | -0.575 | -0.764 | -0.48 | -0.344 | -0.182 | -0.104 | -0.225 | -0.424
11 | AATACAGGGTCTCTAGGCCAGAGTAGGTACGAAT | -0.207 | -0.38 | -0.356 | -0.392 | -0.462 | -0.078 | 0.645 | 0.0123 | -0.245 | -0.282
12 | CGTCCAGGGTCATAGGAGGTCAGTGAAGACAGAT | 7.36 | 7.25 | 2.83 | 6.26 | 0.185 | 5.85 | 5.65 | 5.78 | 2.38 | 4.63
13 | ATCTCTAGTTAACCAAGTTCAGTGAATGCCGAAC | 0.219 | 1.08 | 1.32 | 0.741 | 0.807 | 0.492 | -0.088 | 0.244 | 0.153 | 0.13
